Screening data (PubChem BioAssay)
Compounds with a hit are over-represented: about 19% of the library has one in this group of screens.
KB-3-1 cytotox – kills parental KB-3-1 adenocarcinoma cells; Potency, µM (highest dose often 46.1 µM), actives largely listed as cytotoxic; KB-3-1 viability, CellTiter-Glo ATP luminescence, 72 h; 400,000 compounds, 1.4% hits; note: nearly all actives have a fitted effect of over 60% in size
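Here the drug-naive KB-3-1 line serves as comparator for MDR sub-line selectivity; cells received compound titrations, 72 h at 37 °C, then CellTiter-Glo readout.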
KB-V1 MDR tox – KB-V1 MDR subline cytotoxicity | KB-V1 MDR cells viability, CellTiter-Glo, 72 h | Potency, µM (doses to about 46.1 µM), hits mostly cytotoxic | 400,000 compounds, 3.4% hits; note: nearly all actives have a fitted effect of over 60% in size
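Compound-treated KB-V1 multidrug-resistant cells, 72 h, 37 degrees C; viability by CellTiter-Glo. Fitted qHTS curves give the values.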
DT40 TDP1 no CPT – qHTS for Inhibitors of human tyrosyl-DNA phosphodiesterase 1 (TDP1): qHTS in cells in absence of CPT; DT40 Tdp1-/- hTDP1 cells, no CPT, ATP luminescence, 48 h; Potency, µM (doses to about 46.2 µM), for the others: top-dose activity change, negative = growth inhibition, actives largely listed as inhibitors; 420,000 compounds, 15% hits; note: nearly all actives have a fitted effect of over 55% in size
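Chicken DT40 Tdp1-/- cells stably complemented with human TDP1 were seeded at 400 cells/well with DMSO in place of 20 nM camptothecin. After compound pinning, cells grew at least 48 hr at 37 °C; viability read by CellTiter-Glo luminescence.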
HT1080 IDH1KD tx – HT-1080 IDH1 knockdown cell toxicity (counter line); 360,000 compounds, 2% hits; Potency, µM (doses to about 46.1 µM), for inactives: at the top dose activity, negative = toxicity, most hits filed as cytotoxic; HT-1080 IDH1 knockdown viability, ATP luminescence, 48 h;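 note: 0% = DMSO wells and -100% = cell-free medium wells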
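Viability of IDH1-knockdown HT-1080 fibrosarcoma cells was assessed by CellTiter-Glo after 48 h at 37 °C with titrated compound; concentration-effect curves were classified by fit quality and response size.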
DT40 TDP1 CPT – growth inhibition of DT40 Tdp1-/-;hTDP1 cells with camptothecin (screen for TDP1 inhibitors) | 420,000 compounds, 12% hits | chicken DT40 Tdp1-/-;hTDP1 cells + 20 nM CPT, ATP luminescence, 48 h | Potency, µM (top dose mostly 46.2 µM), for inactives: top-dose activity change, negative = growth inhibition, hits mostly inhibitors; note: nearly all actives have a fitted effect of over 55% in size
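Cell growth measured by CellTiter-Glo luminescence after a minimum 48 h, 37 C compound exposure with 20 nM CPT in Tdp1-knockout DT40 cells stably expressing hTDP1, seeded 400/well; qHTS titration format.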
HT1080NT lethal – kills 2HG-producing HT-1080-NT fibrosarcoma cells | HT-1080-NT fibrosarcoma viability, CellTiter-Glo ATP luminescence, 48 h | Potency, µM (highest dose often 46.1 µM), without a hit: at the highest dose activity, negative = less viability, hits mostly cytotoxic | 360,000 compounds, 1.6% hits;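 note: NT is the 2HG producing partner of a matched IDH1 knockdown line; 0% = DMSO-treated cells and -100% = media-only wells without cells; nearly all actives have a fitted effect of over 55% in size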
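Viability of the 2HG-overproducing fibrosarcoma line after 48 hours of compound exposure at 37 degrees C was determined by luminescence with CellTiter-Glo, and concentration-effect curves were then fitted and categorized.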
* marks the source's active call; other numbers are inactive results; i = inactive; ? = inconclusive; · = no result given. Calls come from the whole dose curve; as a rule, active = well fitted curve in the direction sought with a large enough effect; inconclusive = small, poorly fitted or top-dose-only effect, or another doubt; inactive = no such curve, though single readings can be large; an effect the other way counts as inactive or inconclusive. Unless noted, % is set by controls: 0 for no effect and ±100 for the full control effect; potency is the fitted concentration of half-maximal effect.

SMILES	KB-3-1 cytotox	KB-V1 MDR tox	DT40 TDP1 no CPT	HT1080 IDH1KD tx	DT40 TDP1 CPT	HT1080NT lethal
Cc1ccc(NC(=O)Cn2c(=O)ccc3cc(S(=O)(=O)N4CCC(C)CC4)ccc32)cc1Cl	i	i	6.51µM*	·	11.6µM*	·
Cc1cc(Cl)ccc1NC(=O)CCS(=O)(=O)c1ccc2c(c1)CC(C)N2C(=O)C1CC1 (stereo not given)	·	·	?	·	11.6µM*	·
COC(=O)c1cc(=O)n(CCc2ccccc2F)c(=Nc2ccc(F)c(Cl)c2)s1	?	i	8.2µM*	18.4µM*	14.6µM*	20.6µM*
Cc1cc(/C=N/n2cnnc2)c(C)n1-c1ccc2c(c1)OCO2	i	5.17µM*	-23.1%	-16.3%	?	-2.1%
Cc1ccc(S(=O)(=O)NCc2ccccc2)cc1C(=O)N1CCCCC1	i	i	2.2%	3.1%	-6.5%	16.3%
CCC(C)NC(=O)c1ccc(CNS(=O)(=O)c2ccc3c(c2)C(C)(C)C(=O)N3C)cc1 (stereo not given)	i	i	-10.8%	1.4%	-8.0%	16.3%
CC(=O)c1cccc(NC(=O)Cn2c(=O)oc3cc(S(=O)(=O)NC4CCCC4)ccc32)c1	i	i	?	·	?	·
CCc1ccc(NC(=O)c2ccc(S(=O)(=O)NCc3cccnc3)cc2)cc1	i	i	?	1.1%	?	-15.9%
O=[N+]([O-])c1ccc(O)c(Nc2c([N+](=O)[O-])ccc3nonc23)c1	i	i	?	?	-18.5%	-28.6%
CCN(CC)C(=O)[C@H]1C[C@H](CC(=O)NCCC2=CCCCC2)C(=O)N2CCc3c([nH]c4ccc(Cl)cc34)[C@]12C	i	i	20.6µM*	-4.8%	16.4µM*	-1.6%
CCOc1ccccc1NC(=O)CCNC(=O)Cn1ccc2ccccc2c1=O	i	i	-11.9%	8.2%	-14.2%	22.8%
CCOc1ccc(C(=O)Nc2nnc(SCc3cc(=O)n4ccccc4n3)s2)cc1	·	·	-4.2%	·	2.4%	·
O=C(c1ccco1)N(CCC(c1ccccc1)c1ccco1)Cc1ccco1 (stereo not given)	i	13µM*	?	8.8%	?	4.9%
CC(=O)c1ccc(NC(=O)c2ccc([N+](=O)[O-])o2)cc1	?	?	1.84µM*	18.4µM*	2.06µM*	?
CCCCN1C(=O)C(CC(=O)NCCc2ccccn2)CC(C(=O)N(C(C)C)C(C)C)=C1C (stereo not given)	i	i	?	4.2%	0.6%	1.4%
CC[C@]12c3[nH]c4ccccc4c3CCN1C(=O)C(CC(=O)NCC13CC4CC(CC(C4)C1)C3)C[C@@H]2C(=O)N1CCN(C(=O)C2CC2)CC1 (stereo not given in full)	i	i	5.17µM*	-29.9%	5.17µM*	-3.4%
CCN(CC)c1ccc(/C=N/NC(=O)c2ccco2)c(O)c1	?	i	2.59µM*	?	5.17µM*	?
O=C(Cn1nc(C(=O)O)c2ccccc2c1=O)Nc1cc(S(=O)(=O)N2CCCCC2)ccc1Cl	i	i	-0.2%	-4.3%	-11.4%	-1.7%
CC1=Nc2cc(C(=O)NC3CCCC3)ccc2Sc2ccc(C)cc21	1.46µM*	1.3µM*	0.92µM*	·	1.16µM*	·
Cc1nc(NC(=O)CSc2nnc(C3CC3)n2C)sc1C	i	i	-8.2%	23.4%	8.7%	13.7%
Cc1ccc(S(=O)(=O)NC(=O)COc2ccc([N+](=O)[O-])cc2)cc1	i	i	6.0%	2.3%	-3.5%	3.6%
Cc1ccccc1NS(=O)(=O)c1cc2c(cc1C)N(C)CCO2	i	?	?	4.0%	-21.4%	4.7%
COc1ccccc1N(CC(=O)NC1CCCC1)C(=O)CCC(=O)Nc1ccccn1	i	i	1.0%	28.7%	-0.1%	5.4%
